Screens as filed in PubChem BioAssay.
Compounds with a hit are over-represented: about 4.7% of the library has one in this group of screens.
D1 PAM: enhances dopamine response at the human D1 receptor; P21728; HEK293 TREx D1 cells, calcium flux, dopamine EC20 potentiation; potentiation, % at 10 µM; 0.036% of 360,000 active; in the data active = potentiation above about 30%; also: 0% is about no effect
D1 antag: blocks dopamine activation of the human D1 receptor | P21728 | HEK293 TREx D1 cells, calcium flux, dopamine EC80; hits give low values | activity change, negative = inhibition, % at 10 µM | 3.2% of 360,000 active | AID 504652; in the data active = activity change below about -30%; also: % is scaled to controls: 0 for no effect and ±100 for the full control effect
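Allosteric or orthosteric antagonism assessed as attenuation of the calcium response to EC80 dopamine, added 180 s after compound, in induced HEK293 Trex D1 cells loaded with no-wash calcium dye.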
TRHR enhancer: TRH receptor (human) allosteric enhancement | TRHR cells, fluo-8 calcium fluorescence, EC20 TRH enhancement | enhancement, % at 2 µM | 0.66% of 360,000 active; in the data active = enhancement above about 30%; also: 0% is about no effect
Target sequence (P34981 whole entry, looked up): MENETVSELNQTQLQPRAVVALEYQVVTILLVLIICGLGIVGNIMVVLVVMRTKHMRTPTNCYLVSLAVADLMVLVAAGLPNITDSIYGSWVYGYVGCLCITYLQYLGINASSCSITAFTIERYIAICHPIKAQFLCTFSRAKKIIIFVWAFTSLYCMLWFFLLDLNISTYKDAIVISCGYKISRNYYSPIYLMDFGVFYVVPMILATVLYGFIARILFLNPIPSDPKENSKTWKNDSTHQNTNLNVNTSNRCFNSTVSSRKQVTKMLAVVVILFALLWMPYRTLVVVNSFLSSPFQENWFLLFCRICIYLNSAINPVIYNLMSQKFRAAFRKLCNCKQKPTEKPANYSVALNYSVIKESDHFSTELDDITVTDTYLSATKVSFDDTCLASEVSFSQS
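TRHR-expressing cells loaded with fluo-8 calcium dye were read kinetically (ex 480/em 530) during compound addition, then stimulated with an EC20 of TRH (10 nM final). Enhancement of the Gq-mediated intracellular calcium response was scored.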
TRHR ag: TRH receptor (human) agonism; activation, % at 2 µM; P34981; AID 493084; TRHR cells, calcium flux fluo-8, FDSS agonist mode; 0.18% of 360,000 active; also: 0% is about no effect
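Fluo-8-loaded TRHR cells; 10 s baseline, compound added, kinetic Ca2+ fluorescence read 1/s, agonist mode.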
D1 agonist: human D1 receptor agonism | P21728 | HEK293 T-REx D1 cells, calcium flux, agonist mode | activation, % at 2 µM | 1% of 360,000 active | AID 504660; also: 0% is about no effect
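Tetracycline-induced HEK293 TREx D1 cells, force-coupled to calcium signalling, were dye-loaded with a no-wash calcium kit. Compound was pin-added after a 10 s baseline. Fluorescence was read kinetically at 1 cycle/s for 180 s, with calcium rises flagged as agonism.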
The depositor's hits bear a star. Rule as the data show it, unless noted: active = activation above about 30%; inactive = the rest.

SMILES	D1 PAM	D1 antag	TRHR enhancer	TRHR ag	D1 agonist
CCCCOC(=O)Nc1ccc(C(=O)OCCC)cc1	-16	-31*	-16	1	2
O=C(CCN1C(=O)c2ccccc2S1(=O)=O)Nc1ccc(Cl)cc1	-2	-52*	-3	-1	5
Cc1ccc(S(=O)(=O)NCCSCc2ccccc2)cc1	-2	-30*	3	-1	4
O=C1C(=O)N(c2ccccc2)C(c2ccccc2[N+](=O)[O-])/C1=C(\O)c1ccccc1 (stereo not given)	-3	-6	7	-1	2
CN(C)c1nc2c(c(=O)[nH]c(=O)n2C)n1CCOc1ccccc1	-6	12	-10	0	2
CCCCN(C)CCCNC(=O)c1cc(=O)[nH]c2ccc(S(=O)(=O)N3CCCCC3)cc12	-1	0	53*	0	0
COc1ccc(-c2csc(Nc3ccccc3)[n+]2Cc2ccccc2)cc1	-5	-6	23	0	5
CSc1ccc(CN2CCC(n3nccc3NC(=O)CCCc3ccccc3)CC2)cc1	-2	-18	-3	1	24
Cc1ccc(/C=N/NC(=O)c2ccc(-n3cnnn3)cc2)cc1	1	1	-4	2	23
COCCCn1c(=O)c2sccc2n2c(CCCC(=O)Nc3cccc(OC)c3)nnc12	-3	-12	-1	1	0
CCOc1ccc(OCC)c(Nc2nc3ccc(Cl)cc3n3cnnc23)c1	0	-36*	-3	0	1
Cc1ccc(Cl)cc1N1CCN(CCNC(=O)Nc2ccccc2Cl)CC1	-3	-13	-1	0	2
COc1ccc2c(c1)c1c(c(=O)n(-c3ccccc3)c(=O)n1CC(=O)Nc1ccc(C)c(C)c1)n2C	-1	8	0	0	-1
CCCc1nc2ccccc2n2c(-c3ccc(C)cc3)c3c(=O)n(C)c(=O)n(C)c3c12	-2	13	3	0	2
O=C(CS(=O)CC(=O)N(CC(=O)NC1CCCC1)c1ccccc1F)Nc1ccc(F)cc1 (stereo not given)	1	-35*	1	0	0
CC1CN(C(=O)CCC(=O)NCc2cccc(Cl)c2)c2ccccc2S1 (stereo not given)	-8	-32*	-10	1	4
Cc1nn2c(=O)cc(COC(=O)c3cccc(NC(=O)c4ccc(F)cc4)c3)nc2s1	0	3	2	1	-2
COc1ccc(CC(=O)c2ccc(OC)c(OC)c2C)cc1OC	0	-34*	5	1	18
CN(C)CCNC(=O)C(=O)Nc1ccc2c(c1)N(S(=O)(=O)c1cccs1)CCC2	-1	-6	1	0	56*
CCn1c(=N)n(CCOc2ccc(Br)cc2)c2ccccc21	4	-26	12	3	89*
Cc1nn(C)c(C)c1NC(=O)/C(C#N)=C\N(C)C	-2	-54*	-7	0	2
COc1cc(NS(=O)(=O)c2ccc(C(=O)O)cc2)c2nc(C)ccc2c1	11	19	-1	1	1
Cc1ccc(-c2nc(N)s[n+]2-c2ccccc2)cc1	3	-37*	7	0	1
CC(C)(C)c1ccc(NC(=O)c2ccsc2)cc1	-4	-31*	-4	0	-1
O=C(Nc1ccc(N2CCN(c3ccc(F)cc3)CC2)c(C(=O)O)c1)c1ccccc1F	-1	10	4	0	2
SMILES	D1 PAM	D1 antag	TRHR enhancer	TRHR ag	D1 agonist
O=C(CN1N=C(c2ccc(Cl)cc2)CCC1=O)NCCc1ccc(Cl)cc1	-1	-20	-1	0	-6
CCCOc1ccc(NC(=O)CC2C(=O)N(c3ccccc3)C(=O)N2CCC(C)C)cc1 (stereo not given)	0	-2	5	0	1
CC(=O)c1cccc(NC(=O)COC(=O)c2ccc(S(C)(=O)=O)c([N+](=O)[O-])c2)c1	0	-34*	-3	0	2
O=C(NCc1cccnc1)C1CCN(S(=O)(=O)c2cccs2)CC1	-5	9	-1	1	1
C[C@@H](CN1CCC(Cc2ccccc2)CC1)[C@@H](O)c1ccc(O)cc1	-6	-33*	-2	1	7
Clc1ccc2[nH]c3c(N4CCC5(CC4)OCCO5)ncnc3c2c1	-4	-35*	-5	3	9
CCCc1cc(C(=O)N2CCCC(Nc3ccc(C)c(C)c3)C2)n(C)n1 (stereo not given)	6	-11	-10	-1	2
Cc1cc(C)cc(NC(=O)CCS(=O)(=O)c2ccc3c(c2)oc(=O)n3C)c1	-2	-6	-4	1	0
O=C(c1ccc(COc2ccccc2Br)cc1)N1CCCCCC1	-10	-37*	-10	0	18
Cc1cc(C(=O)CSc2nnc(-c3cccs3)o2)c(C)n1-c1ccccc1	2	-55*	-6	0	2
CC(C)OCC(O)CN1CCC(Cc2ccccc2)CC1 (stereo not given)	2	-2	2	0	0
COC(=O)c1c(N)n(-c2cc(Cl)cc(Cl)c2)c2nc3ccccc3nc12	0	6	1	0	0
CC(C)C1COC(c2cccn2Cc2ccccc2Cl)=N1 (stereo not given)	2	-38*	11	-1	0
Cc1ccsc1/C=N/NC(=O)c1ccncc1	2	5	-1	0	3
O=C1CN(C(=O)N[C@@H](Cc2ccccc2)C(=O)N[C@H](C(=O)O)c2ccccc2)c2ccccc2N1	-5	17	8	0	5
COc1ccc(C2=Nn3c(nnc3-c3ccccc3OC)SC2)cc1	15	-27	-1	-1	2
COc1cccc(CN2CCCC(C(=O)N3CCCCC3)C2)c1OC (stereo not given)	0	-2	33*	-1	3
CCCOC(=O)C1[C@H]2C(=O)N(C(C)c3ccc(OC)cc3)C[C@]23C=C[C@H]1O3 (stereo not given in full)	-1	4	1	0	1
Cc1cccc(NC(=S)NNC(=O)c2ccco2)c1	7	-26	1	0	2
COC(=O)c1sc(NC(=S)NC(=O)c2ccccc2C)nc1C	-3	4	-7	16	92*
